This is a sample that favours compounds with a hit; in the whole collection about 22% have one here.
Pf growth 96h: Primary qHTS for delayed death inhibitors of the malarial parasite plastid, 96 hour incubation; P. falciparum luciferase reporter growth, 96 h; Potency, µM (highest dose often 28.7 µM), usual class: inhibitors; actives 6.9% (n = 320,000)
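P. falciparum expressing integrated firefly luciferase, in erythrocytes at 2% hematocrit, 0.05% parasitemia, incubated with compounds 96 h at 37 C, 5% CO2. Growth inhibition read as loss of luminescence; two-generation exposure targets delayed-death apicoplast inhibitors.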
LmPK inhibitor: qHTS Assay for Inhibitors of Leishmania Mexicana Pyruvate Kinase (LmPK) | Q27686 | purified LmPK, Kinase-Glo ATP luminescence, 1 h | AID 1721, 2009 | Potency, µM (titrated, usually from 57.5 µM), hits mostly inhibitors | actives 0.37% (n = 290,000)
Target sequence (Q27686 whole entry, looked up): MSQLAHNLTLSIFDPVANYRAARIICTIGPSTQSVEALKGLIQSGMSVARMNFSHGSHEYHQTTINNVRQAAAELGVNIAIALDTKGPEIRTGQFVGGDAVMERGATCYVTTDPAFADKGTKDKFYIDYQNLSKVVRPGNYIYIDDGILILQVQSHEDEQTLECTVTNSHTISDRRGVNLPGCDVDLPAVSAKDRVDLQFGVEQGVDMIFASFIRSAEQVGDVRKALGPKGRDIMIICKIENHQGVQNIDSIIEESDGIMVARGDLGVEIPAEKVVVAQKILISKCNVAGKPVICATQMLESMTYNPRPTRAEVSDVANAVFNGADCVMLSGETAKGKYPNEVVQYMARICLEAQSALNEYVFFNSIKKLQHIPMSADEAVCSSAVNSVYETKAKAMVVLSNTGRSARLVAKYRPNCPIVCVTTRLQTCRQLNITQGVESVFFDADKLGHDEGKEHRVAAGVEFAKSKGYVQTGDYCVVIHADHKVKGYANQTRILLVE
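qHTS format; LmPK 0.1 nM; substrates PEP 0.5 mM and ADP 0.1 mM. One-hour room-temperature incubation, then coupled luciferase luminescence; 0.5 nM enzyme wells mark activation.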
CHX counter: Cycloheximide Counterscreen for Small Molecule Inhibitors of Shiga Toxin; cell reporter, cycloheximide protein synthesis inhibition counterscreen; actives 12% (n = 300,000); max response, %; in the data active = max response mostly above about 13%, no sharp cut-off; inactive = mostly below about 14%; also: read at 38.3 µM for the half of the compounds with a filed dose
Shiga toxin inh: A qHTS for Small Molecule Inhibitors of Shiga Toxin. Vero cells, Shiga toxin protein synthesis inhibition reporter. inhibition, % at 38.7 µM. actives 9.2% (n = 290,000); in the data active = inhibition mostly above about 28%, no sharp cut-off; inactive = mostly below about 43%
Pf growth 48h: Primary qHTS for delayed death inhibitors of the malarial parasite plastid, 48 hour incubation | P. falciparum luciferase growth in erythrocytes, 48 h | Potency, µM (highest dose often 28.7 µM), actives largely listed as inhibitors | actives 5.9% (n = 310,000)
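Growth was read as firefly luciferase luminescence after a 48 h, 37 C, 5% CO2 exposure of compounds to reporter-bearing P. falciparum cultures (0.1% parasitemia, 2% hematocrit final) in Albumax-supplemented RPMI 1640.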
Large screens that a line does not name were inactive. Unless noted, calls follow the shape of the dose curve; as a rule, active = well fitted inhibition curve with a large enough effect; inconclusive = small, poorly fitted or top-dose-only effect, or another doubt; inactive = no such curve, though single readings can be large or run the other way.

O=[N+]([O-])c1ccc(C23CC4CC(CC(O)(C4)C2)C3)cc1	CHX counter 39, Shiga toxin inh 63
CC(C(=O)Nc1ccc2[nH]c(=O)[nH]c2c1)N1CCN(Cc2ccc3c(c2)OCO3)CC1 (configuration not stated)	Pf growth 96h inconclusive (no result: LmPK inhibitor, CHX counter, Shiga toxin inh)
C=CCNC(=S)Nc1cccc(NC(=S)NCC=C)c1	Pf growth 96h inconclusive, Pf growth 48h 13µM
CCOC(=O)N1CCN(C(=O)CCl)CC1	Pf growth 96h inconclusive, Pf growth 48h inconclusive
Cc1ccc(NC(=O)C2C3/C=C\CCCCC32)cc1C (configuration not stated)	CHX counter 37
CC(C)(C)OC(=O)N1CCC(CC2CC(c3cccc(Br)c3)=NO2)(C(=O)NCC2CCCCC2)CC1 (configuration not stated)	Pf growth 96h inconclusive, CHX counter 13, Pf growth 48h inconclusive
CCn1ncc(S(=O)(=O)Nc2cc(Cl)ccc2C)c1C	Pf growth 96h inconclusive
O=S(=O)(c1cccc(C(F)(F)F)c1)N1CCN(S(=O)(=O)c2ccc3c(c2)OCCO3)CC1	none (no result: Pf growth 96h, LmPK inhibitor, Pf growth 48h)
CCOc1ccc(Nc2n[nH]c(=S)s2)cc1	Pf growth 96h 2.94µM, Pf growth 48h inconclusive
CCN(CC)S(=O)(=O)c1cccc(NC(=O)c2ccc(SC)cc2OC)c1	Pf growth 96h inconclusive, Pf growth 48h inconclusive
COc1ccc(Br)cc1C1C2C=CCCC2(C)C(=O)N1Cc1ccccc1 (configuration not stated)	none (no result: Pf growth 96h, LmPK inhibitor, Pf growth 48h)
Cn1c2cc(Br)sc2c2cnn(Cc3ccc(F)cc3)c(=O)c21	Pf growth 48h inconclusive (no result: LmPK inhibitor, CHX counter, Shiga toxin inh)
O=C(c1ccccn1)N1CCN(c2cccc(C(F)(F)F)c2)CC1	none
CCOC(=O)c1c(NC(NC(=O)C(C)C)C(Cl)(Cl)Cl)sc2c1CCC2 (configuration not stated)	CHX counter 15.5, Pf growth 48h inconclusive
Cc1ccc(-c2nc3ccsc3c(=O)o2)cc1	none
O=C(NCCc1c[nH]c2ccccc12)c1c(Cl)nc2sccn12	CHX counter 23
O=C1CCc2cc(S(=O)(=O)NC(Cc3ccccc3)C(=O)N3CCN(c4ccccn4)CC3)ccc2N1 (configuration not stated)	Pf growth 96h inconclusive
Cc1ccc(S(=O)(=O)N(C)C)cc1-n1c(SCC(=O)Nc2ccc(F)cc2)nc2ccccc2c1=O	Pf growth 96h 9.28µM, Pf growth 48h 9.28µM
Nc1ccc(-c2nc3cc(N)ccc3n2CCO)cc1	none
CC(=O)Nc1ccc2nc(NC(=O)COc3ccccc3C)sc2c1	Pf growth 96h inconclusive, CHX counter 50.2
O=C(CN1CCCCC1)N/N=C/c1ccccc1Br	Pf growth 96h inconclusive, CHX counter 9.1
O=C(NCc1ccccn1)c1ccc(Cl)cc1Cl	CHX counter 28, Shiga toxin inh 51 (no result: Pf growth 96h)
C=CC1=C2C=C(C3CC3)N(C3CCCCC3)C=C2C(=O)C(C)(OC(=O)c2ccco2)C1=O (configuration not stated)	none (no result: Pf growth 96h, CHX counter, Shiga toxin inh, Pf growth 48h)
CC1=CN2C(=N)/C(=C/c3ccc(C)o3)C(=O)N=C2S1	CHX counter 24.1, Shiga toxin inh 53.3
CC(=O)Nc1cccc(NC(=O)CSc2nccn2Cc2ccccc2)c1	none
CC(C)(C)SC(=O)C[C@@H]1NS(=O)(=O)OC2CCCCC21 (some centres not stated)	none
CN1CCN(c2ccc(NC(=O)COc3ccccc3Cl)cc2)CC1	CHX counter 26.4, Shiga toxin inh 76.2
CC(=O)NS(=O)(=O)c1ccc(NC(=O)/C=C/c2ccc(C)o2)cc1	Pf growth 96h 4.7µM
Cc1ccc2cc(CN(CC3CCCO3)C(=O)Nc3ccccc3F)c3nnnn3c2c1 (configuration not stated)	Pf growth 96h inconclusive, CHX counter 45.0, Shiga toxin inh 83.6
O=C(Cc1ccccc1)NCCc1c[nH]c2ccccc12	Pf growth 48h inconclusive
COc1ccccc1-n1c(CNc2c(C)cccc2C)nnc1SCC(=O)N1CCOCC1	Pf growth 96h 12µM
CCN(C(=O)COC(=O)c1cccc(-n2cnnn2)c1)C1CCCCC1	none
c1csc(C2C3=C(Nc4ncnn42)c2ccccc2OC3)c1 (configuration not stated)	Pf growth 96h 13µM, Pf growth 48h inconclusive
CCCCNC(=O)Cn1c(=O)n(C)c2ccccc21	Pf growth 96h 7.4µM
COc1ccc2c(c1OC)C(=O)N(c1ccc(O)cc1)C2=O	none
O=C(c1c(F)cccc1F)N1CCCC(c2nc(-c3ccc(F)cc3)no2)C1 (configuration not stated)	CHX counter 24 (no result: Shiga toxin inh)
O=C(/C=C/c1ccc(-c2ccccc2[N+](=O)[O-])o1)c1ccc(Br)cc1	none
CC(C)C(=O)NC(c1cccc([N+](=O)[O-])c1)c1ccc2cccnc2c1O (configuration not stated)	Pf growth 48h 3.7µM
COc1ccc(C(=O)NNC(=O)C(=O)/C=C(\O)c2ccc(C)cc2)cc1	none
O=C(NCCNC(=O)c1cc(Cl)ccc1Cl)c1cnccn1	none
CCC(=O)NNC(=O)CCC(=O)Nc1cccc(Cl)c1C	none
Cc1ccc(CNCCc2ccccc2F)cc1	CHX counter 13.6
Cc1c(N=C/C=C/c2ccccc2)cnn1C	CHX counter 23.0
CCC(=O)Nc1ccc(/C(C)=N\NC(=O)c2ccc(C)s2)cc1	Pf growth 96h inconclusive, CHX counter 15, Pf growth 48h inconclusive
O=C(C=C=Nc1ccccc1)C(=O)N=C=Cc1ccccc1	Pf growth 96h inconclusive, CHX counter 24, Shiga toxin inh 72, Pf growth 48h inconclusive
Cc1ccc(C)c(NC(=S)Nc2cccnc2)c1	none
CCN(CC)CCCOC(=O)c1ccc(OC)cc1O	none
COC(=O)c1ccc(N2C(=O)CC(N(C)CCc3ccc(OC)c(OC)c3)C2=O)cc1 (configuration not stated)	none
COc1ccc([N+](=O)[O-])cc1NC(=O)CCSCCc1ccccn1	none
O=C(Nc1ccccc1N1CCCC1)C1CCN(S(=O)(=O)c2ccccc2)CC1	none (no result: LmPK inhibitor, CHX counter, Shiga toxin inh)
O=C(/C=C/c1ccc(-c2ccccc2[N+](=O)[O-])o1)c1ccc(F)cc1	CHX counter 43, Shiga toxin inh 64
O=C(O)CSc1nnc(-c2cccc(S(=O)(=O)N3CCCCC3)c2)o1	none
c1ccc(-c2nnc(-c3ccccc3)o2)cc1	LmPK inhibitor inconclusive, CHX counter 31, Shiga toxin inh 85
COn1c(-c2ccc(C)cc2)nc2ncccc21	CHX counter 20.9
O=C(Nc1nnc(/C=C/c2ccccc2)s1)c1ccco1	CHX counter 29.9, Shiga toxin inh 63.5
COC(=O)Cc1nc(NC(=O)c2cccs2)sc1C	CHX counter 35.4, Shiga toxin inh 54.4
CC(C)(C)C(=O)Nc1ccc(C(=O)NNC(=O)Cc2ccccc2)cc1	Pf growth 96h 2.9µM, CHX counter 15

Screening data deposited in PubChem BioAssay by National Center for Advancing Translational Sciences (NCATS).
